Most compounds without a hit are left out; they make up all but 0.99% or so of the library.
WRN inhibitor: WRN helicase (human) inhibition. Q14191. WRN helicase unwinding, fluorescent forked duplex, kinetic. Potency, µM (titrated, usually from 114 µM), without a hit: at the top dose activity change, negative = inhibition, usual class: inhibitors. 0.46% of 360,000 active; also: nearly all actives have a fitted effect of over 55% in size
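Primary qHTS, 1536-well format. 20 nM WRN + compound, 15 min RT; start with 100 nM forked fluorophore/quencher duplex, 2 mM ATP (final); kinetic read ex 525/em 598 nm.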
BLM helicase inh: Bloom syndrome helicase (human) inhibition | P54132 | recombinant BLM DNA unwinding, fluorescence dequenching | Potency, µM (highest dose often 56.1 µM), inactives show top-dose activity change, negative = inhibition, actives largely listed as inhibitors | 0.2% of 350,000 active;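 also: plate controls were vehicle for no effect and no enzyme for full effect; nearly all actives have a fitted effect of over 35% in size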
Target sequence (P54132 whole entry, looked up): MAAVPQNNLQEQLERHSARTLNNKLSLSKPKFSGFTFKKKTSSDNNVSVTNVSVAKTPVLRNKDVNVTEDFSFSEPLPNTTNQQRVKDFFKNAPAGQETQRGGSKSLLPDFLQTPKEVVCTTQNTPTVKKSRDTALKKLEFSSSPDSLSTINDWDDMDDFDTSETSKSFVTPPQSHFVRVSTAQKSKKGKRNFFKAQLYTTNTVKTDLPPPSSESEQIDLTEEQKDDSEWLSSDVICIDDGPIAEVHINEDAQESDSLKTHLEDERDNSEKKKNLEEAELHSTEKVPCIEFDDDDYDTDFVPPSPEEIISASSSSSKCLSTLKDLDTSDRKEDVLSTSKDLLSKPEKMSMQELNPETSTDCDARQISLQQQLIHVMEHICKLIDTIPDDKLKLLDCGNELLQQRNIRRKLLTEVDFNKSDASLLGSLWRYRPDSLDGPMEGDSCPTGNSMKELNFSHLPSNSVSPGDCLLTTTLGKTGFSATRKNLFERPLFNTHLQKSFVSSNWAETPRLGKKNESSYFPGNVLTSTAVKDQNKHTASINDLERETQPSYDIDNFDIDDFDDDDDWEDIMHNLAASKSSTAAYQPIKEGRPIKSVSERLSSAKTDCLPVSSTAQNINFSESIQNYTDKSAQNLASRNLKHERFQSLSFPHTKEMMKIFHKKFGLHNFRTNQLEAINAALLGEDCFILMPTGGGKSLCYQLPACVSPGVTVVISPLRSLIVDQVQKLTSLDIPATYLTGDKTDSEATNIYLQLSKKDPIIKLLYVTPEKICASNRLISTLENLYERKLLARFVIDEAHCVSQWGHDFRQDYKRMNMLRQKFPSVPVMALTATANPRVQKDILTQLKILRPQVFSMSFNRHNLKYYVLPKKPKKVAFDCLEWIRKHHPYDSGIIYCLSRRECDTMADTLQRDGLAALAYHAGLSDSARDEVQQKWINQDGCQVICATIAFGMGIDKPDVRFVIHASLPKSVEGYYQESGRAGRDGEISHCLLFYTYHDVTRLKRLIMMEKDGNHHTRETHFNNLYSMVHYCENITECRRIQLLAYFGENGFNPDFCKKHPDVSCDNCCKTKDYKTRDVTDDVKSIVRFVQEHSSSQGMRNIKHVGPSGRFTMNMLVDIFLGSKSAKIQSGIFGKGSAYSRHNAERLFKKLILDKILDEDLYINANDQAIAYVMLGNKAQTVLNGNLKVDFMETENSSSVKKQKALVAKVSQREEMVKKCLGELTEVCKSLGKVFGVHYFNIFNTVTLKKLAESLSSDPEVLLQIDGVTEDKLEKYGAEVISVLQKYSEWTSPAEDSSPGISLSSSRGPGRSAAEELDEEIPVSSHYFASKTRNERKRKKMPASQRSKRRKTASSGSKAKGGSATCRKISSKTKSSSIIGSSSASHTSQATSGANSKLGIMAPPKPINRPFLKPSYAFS
FEN1 inh: blocks human flap endonuclease 1; P39748; Recombinant FEN1 flap cleavage, fluorescence, 15 min; AID 588795; 0.35% of 390,000 active; Potency, µM (titrated, usually from 114 µM), without a hit: at the highest dose activity change, negative = inhibition, hits mostly inhibitors; also: nearly all actives have a fitted effect of over 65% in size
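Enzyme 10 nM, 15 min RT preincubation with compound; start with substrate 50 nM final; reads at 0 and 15 min; qHTS titration, four-parameter Hill fit.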
L3MBTL1 inh: inhibitors of human L3MBTL1 | Q9Y468 | Potency, µM (doses to about 57.1 µM), for the others: at the top dose activity, negative = inhibition, actives largely listed as inhibitors | AlphaScreen L3MBTL1–H3K9me1 peptide binding | 0.66% of 230,000 active | AID 485360; also: nearly all actives have a fitted effect of over 60% in size
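L3MBTL1 (50 nM) pre-complexed 30 min with biotinylated H3(1-15)K9me1 peptide (75 nM), then compounds added for 30 min at room temperature; AlphaScreen streptavidin donor/nickel chelate acceptor beads (10 ug/mL final) read after 30 min dark incubation.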
RECQ1 inh-1: inhibitors of human RECQ1 DNA helicase; 0.54% of 240,000 active; P46063; RECQ1 DNA unwinding, red fluorescence kinetic read; Potency, µM (highest dose often 57.3 µM), for the others: at the highest dose activity, negative = inhibition, usual class: inhibitors;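 also: plate controls were vehicle for no effect and no enzyme for full effect; nearly all actives have a fitted effect of over 30% in size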
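RECQ1T1 50 nM; forked duplex (20 bp + 30-nt ss tails) 200 nM, ATP 2 mM final; pH 8.0, 2 mM MgCl2, 2.5 ug/ml poly(dI-dC); 15 min compound preincubation; discontinuous kinetic read over 2 h at RT.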
RECQ1 inh conf: confirmation of human RECQ1 helicase inhibitors; AID 2708; shares compounds with RECQ1 inh-1; Potency, µM (top dose mostly 229 µM), for the others: at the top dose activity change, negative = inhibition, usual class: inhibitors; 28% of 610 active; RECQ1 helicase DNA unwinding, fluorescence; also: nearly all actives have a fitted effect of over 45% in size
ADP FP counter: counter-screen for RECQ1 inhibitors: ADP displacement; AID 2711; 27% of 530 active; shares compounds with RECQ1 inh-1; Potency, µM (doses to about 228 µM), for inactives: at the highest dose activity change, negative = inhibition, most hits filed as inhibitors; ADP fluorescence polarization displacement counterscreen; also: nearly all actives have a fitted effect of over 45% in size
RECQ1 inh-2: blocks human RECQ1 DNA unwinding. Potency, µM (doses to about 119 µM), for the others: top-dose activity, negative = inhibition, hits mostly inhibitors. shares compounds with RECQ1 inh-1. 15% of 1,100 active. recombinant RECQ1 DNA unwinding, red fluorescence; also: nearly all actives have a fitted effect of over 50% in size
* hit, by the source's call; ? = inconclusive; / = not tested or not shown; [ ] = dose if it differs, or a comment. Calls follow the shape of the dose curve; as a rule, active = well fitted curve in the direction sought with a large enough effect; inconclusive = small, poorly fitted or top-dose-only effect, or another doubt; inactive = no such curve, though single readings can be large; an effect the other way counts as inactive or inconclusive. Unless noted, % is scaled to controls: 0 for no effect and ±100 for the full control effect; potency is read from the fitted curve at half-maximal effect.

SMILES	WRN inhibitor	BLM helicase inh	FEN1 inh	L3MBTL1 inh	RECQ1 inh-1	RECQ1 inh conf	ADP FP counter	RECQ1 inh-2
Cc1cc2nc(NC3=NCN(CCN4CCOCC4)CN3)nc(C)c2cc1C	/	28%	/	4%	-2%	/	/	/
O=C(O)CSc1nnc(Cn2nnc3ccccc32)n1CCc1ccccc1	2%	-2%	4%	10%	0%	8%	8%	/
CCOC(=O)c1c(N2C(=O)Nc3cc(Cl)c(Cl)cc3N2O)sc2c1CCCCC2	?	-8%	?	-13%	?	/	/	20µM*
Oc1c(Cl)cc(Oc2cc(Cl)c(O)c(CN3CCOCC3)c2)cc1CN1CCOCC1	-3%	/	-18%	/	/	/	/	/
COC(=O)c1cccc(C(=O)Oc2cccc(Br)c2)n1	-6%	0%	-3%	3%	14µM*	11%[114 µM]	28%[91.9 µM]	-5%
COc1ccccc1CN1C(=O)c2cccc3cccc(c23)C1=O	-32%[57.1 µM]	-1%	0%	-2%	25µM*	/	/	4%
CN1CCCC1CCNc1ccc2c(=O)c3ccccc3oc2c1 (centres undefined)	13%	61%	?	10%	/	/	/	/
Cc1cccc(C(=O)Nc2ccc(C(=O)/C=C/c3cccnc3)cc2)c1	?	-15%	-15%	-3%	1.1µM*	-8%[114 µM]	/	?
CCOc1c(OC(C)=O)ccc(/C=C/c2ccc3cccc(OC(C)=O)c3n2)c1[N+](=O)[O-]	-15%	-14%	-17%	-10%	32µM*	/	/	-11%
CC(=O)N(C(C)=O)N1C(=O)c2cccc3c(N4CCOCC4)ccc(c23)C1=O	-5%	0%	1%	10%	-20%	/	/	/
Cc1nn(-c2ccccc2)c(N)c1C(c1ccccc1)c1c(C)nn(-c2ccccc2)c1N	-5%	-2%	4%	-5%	1%	/	/	/
C=CCSc1nc(=O)n2ccc(C)cc2n1	-7%[11.6 µM]	-21%	0%	/	1.6µM*	5%[114 µM]	-6%[91.9 µM]	-21%
Cn1c(SCC(=O)Nc2ccc3nc(SCC(=O)N4CCCC4)sc3c2)nnc1-c1ccc(N)cc1	?	-29%	-33%	/	0.63µM*	7.1µM*	?	?
O=C1NCCCN1Cc1ccc(F)cc1Cl	9%	-1%	-3%	-6%	0%	/	/	/
O=C(COC(=O)c1c2c(nc3ccccc13)/C(=C/c1cccc([N+](=O)[O-])c1)CCC2)NC1CCS(=O)(=O)C1 (centres undefined)	-32%	2%	1%	-5%	5%	/	/	/
CCN(CCCCN1C(=O)c2ccccc2C1=O)c1ccc2c(c1)C(=O)N(C)C2=O	?	-24%	-23%	-19%	28µM*	/	/	?
O=C(CSc1nnc(-c2ccco2)n1Cc1ccccc1)c1ccc(F)cc1	-17%	-13%	-24%	-22%	?	/	/	-17%
CCOC(=O)N1CCC(N2CCN(S(=O)(=O)c3ccc(C)cc3)CC2)CC1	-21%	1%	-9%	/	-5%	/	/	/
CC[C@@]1(O)C[C@H](O[C@H]2C[C@@H](N(C)C)[C@@H](O[C@H]3C[C@@H](O)[C@@H](O[C@H]4CCC(=O)[C@@H](C)O4)[C@@H](C)O3)[C@@H](C)O2)c2c(cc3c(c2O)C(=O)c2c(O)cccc2C3=O)[C@H]1C(=O)OC	/	43%	/	/	/	/	/	/
Cc1c(N=C2C=C(Br)C(=O)C(Br)=C2)c(=O)n(-c2ccccc2)n1C	-1%[11.6 µM]	-24%	?	/	22µM*	24%[114 µM]	/	/
O=C(/C=C/c1ccc(Br)o1)NC(c1ccccc1)c1ccccc1	-12%	-3%	?	-10%	-10%	/	/	/
O=C(O)CC(CC(=O)Nc1ccccc1C(=O)O)c1ccccc1 (centres undefined)	-2%	-2%	-7%	/	-3%	25%	0%	/
Cc1ccc(CC(=S)N2CCOCC2)cc1	-1%	0%	-16%	/	-5%	/	/	/
